# HT1080 IDH1KD tx – toxicity to HT-1080 IDH1 knockdown cells (counter line). HT-1080 IDH1 knockdown viability, ATP luminescence, 48 h. Potency, µM (top dose mostly 46.1 µM), hits mostly cytotoxic. actives 2% (n = 360,000). AID 686971
#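 % activity derives from luminescence (CellTiter-Glo), normalised to DMSO and no-cell wells. HT-1080-IDH1KD cells, 750/well, had 48 h compound exposure at 37 °C.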
# TDP1 cell noCPT – qHTS for Inhibitors of human tyrosyl-DNA phosphodiesterase 1 (TDP1): qHTS in cells in absence of CPT | DT40 Tdp1-/- hTDP1 cells, no CPT, ATP luminescence, 48 h | Potency, µM (highest dose often 46.2 µM), actives largely listed as inhibitors | actives 15% (n = 420,000) | AID 686978, 2013; also: nearly all actives have a fitted effect of over 55% in size
#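 Cells were dispensed at 400 per well, compounds added by pin tool, plates incubated ≥48 hr at 37 °C, then CellTiter-Glo added for 30 min at room temperature before luminescence reading. Line: DT40 Tdp1-/- complemented with hTDP1; camptothecin omitted.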
# HT1080NT lethal – kills 2HG-producing HT-1080-NT fibrosarcoma cells; HT-1080-NT fibrosarcoma viability, CellTiter-Glo ATP luminescence, 48 h; Potency, µM (titrated, usually from 46.1 µM), most hits filed as cytotoxic; actives 1.6% (n = 360,000); AID 686970;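 also: NT is the 2HG producing partner of a matched IDH1 knockdown line; nearly all actives have a fitted effect of over 55% in size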
#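 HT-1080-NT; 750 cells/well; 5% FBS RPMI; 48 h compound, 37 degrees C; CellTiter-Glo luminescence; curve fitting and curve-class assignment.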
# HepG2 tox – kills HepG2 cells in TGF-b inhibitor counter-screen | HepG2 CAGA-GFP viability, ATP luminescence, 18 h | Potency, µM (top dose mostly 46.1 µM), actives largely listed as cytotoxic | actives 0.76% (n = 410,000)
#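 HepG2 CAGA-GFP cells (1000/well, DMEM with 1% FBS) received compound, then TGF-beta at 500 pg/mL final, and were incubated 18 hours at 37 degrees C. Viability was read by CellTiter-Glo luminescence. Media-only wells were set as complete cell-killing and DMSO as no toxicity.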
# TGFb SMAD3 inh – inhibitors of TGF-b signaling | HepG2 CAGA-GFP TGF-b/SMAD3 reporter, GFP fluorescence, 18 h; TGF-beta stimulated, 500 pg/mL final | actives 1.2% (n = 410,000) | Potency, µM (highest dose often 46.1 µM), usual class: inhibitors; also: nearly all actives have a fitted effect of over 65% in size
#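 HEPG2 CAGA-GFP, 1000 cells/well; 2 h settle, 37 C; cpd via pin tool; TGF-b 500 pg/mL final; 18 h, 37 C; GFP imaging ex488/em500-530; %Activity normalised to -TGF-b and +DMSO controls; CRC fit, curve class.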
# TDP1 cell CPT – DT40-hTDP1 cell growth loss with CPT; Potency, µM (titrated, usually from 46.2 µM), hits mostly inhibitors; chicken DT40 Tdp1-/-;hTDP1 cells + 20 nM CPT, ATP luminescence, 48 h; actives 12% (n = 420,000); also: nearly all actives have a fitted effect of over 55% in size
#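 Chicken DT40 Tdp1-/- cells stably complemented with human TDP1 were seeded at 400 cells/well in medium containing 20 nM camptothecin, exposed to pin-transferred compounds, and grown at 37 °C for at least 48 hr. Viability was read as ATP luminescence.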
# Hits are given with their value; i = inactive; ? = inconclusive; nt = no result shown; ! = not active in a repeat; [ ] = another dose, or the depositor's remark. Rows were chosen to be rich in hits. Some 17% of all compounds tested hit in one or more screens of this group. Calls follow the shape of the dose curve; as a rule, active = well fitted curve in the direction sought with a large enough effect; inconclusive = small, poorly fitted or top-dose-only effect, or another doubt; inactive = no such curve, though single readings can be large; an effect the other way counts as inactive or inconclusive.
SMILES,HT1080 IDH1KD tx,TDP1 cell noCPT,HT1080NT lethal,HepG2 tox,TGFb SMAD3 inh,TDP1 cell CPT
C=C(C)C1Cc2c(C)nn(-c3cccc4ccccc34)c2C1 (stereo unspecified),?,?,?,i,?,20.6µM
O=C(Nc1cccc(C(F)(F)F)c1)c1cc2nc(-c3ccccc3)cc(C(F)(F)F)n2n1,nt,i,nt,i,i,i
Cc1cc(Nc2ccc(C)c(C)c2)c2ccccc2n1,16µM,?,?,i,?,?
Cc1ccc(N2CCN(C(=O)NCc3noc4ccccc34)CC2C)cc1 (stereo unspecified),nt,?,nt,i,?,20.6µM
O=C(Nc1ccccc1N1CCN(c2ccccc2)CC1)C12CC3CC(CC(C3)C1)C2,i,21µM,i,i,i,?
COc1ccc(Cc2nnc(SCC(=O)c3ccc(OC)cc3)o2)cc1,i,?,i,i,i,?
CCOC(=O)c1c(C)[nH]c(C(=O)N/N=C\c2ccccc2O)c1C,5.8µM,3.7µM,7.3µM,i,i,4.1µM
C=CCOc1ccc(/C=C2\SC(=S)N(NS(=O)(=O)c3ccccc3)C2=O)cc1,i,i,i,i,i,i
C#CCOCCOCCOCCNc1nc(N2CCN(C(=O)CCCCCCCCCCNC(=O)[C@H](CCCCN)n3cc(CCO)nn3)CC2)nc(N2CCN(C(=O)CCCCCCCCCCNC(=O)[C@H](CCCCN)n3cc(CCO)nn3)CC2)n1,i,?,i,i,?,?
Clc1ccccc1Cn1cccc1C1=NC(Cc2ccccc2)CO1 (stereo unspecified),nt,i,nt,i,i,i
O=c1c2ccccc2sn1-c1cc(S(=O)(=O)N2CCOCC2)ccc1N1CCOCC1,?,4.47µM,?,i,11.2µM!,4.47µM
CCC(NC(=O)c1cc(COc2ccc(OC)cc2Cl)on1)c1ccncc1 (stereo unspecified),i,11.6µM,i,i,i,?
CCc1cccc(NS(=O)(=O)c2ccc3c(c2)n(C)c(=O)n3C)c1,i,9.2µM,i,i,i,10µM
CCCCOc1ccc(C(=O)NCC(=O)OCCCOC(=O)CNC(=O)c2ccc(OCCCC)cc2)cc1,i,i,i,i,i,?
Cc1nnc(N/N=C/c2ccc(-c3ccc(Br)cc3)o2)n1N,?,?,?,i,?,?
Cc1ccc(C)c(-n2c3nc(=O)[nH]c(=O)c-3cc3cc([N+](=O)[O-])ccc32)c1,5.2µM,0.82µM,6.5µM,i,?,1.2µM
COc1ccc(CN(C)c2ccc(-c3nc(C)no3)cc2[N+](=O)[O-])cc1,nt,8.2µM,nt,i,?,10µM
O=C1c2cnc3nc(SCc4ccccc4)nn3c2CC2c3ccccc3CCN12 (stereo unspecified),i,18µM,i,i,i,?
COc1ccc(C2=CC(c3ccc(F)cc3)n3nnnc3N2)cc1 (stereo unspecified),i[9.24 µM],18µM,i,i,i,?
CCN(CC)S(=O)(=O)c1ccc(C)c(NC(=O)/C=C/c2cccs2)c1,i,13µM,i,i,i,21µM
CC(=O)N1N=C2/C(=C/c3ccccc3)CCCC2C1c1ccccc1 (stereo unspecified),?,?,?,i,i,?
O=C(OCc1nnc(-c2ccccc2)o1)c1cc(S(=O)(=O)N2CCOCC2)ccc1F,i,i,i,i,i,i
CC(=O)Nc1ccc2nc(SCCOc3ccccc3Cl)sc2c1,nt,23.1µM,nt,i,?,?
COc1ccc(CNC(=O)c2cn(Cc3ccccc3OC)c(=O)s2)cc1,i,i,i,i,i,i
Fc1ccc(NC(=S)Nc2ccccc2OC(F)F)cc1Cl,?,?,?,i,?,?
SMILES,HT1080 IDH1KD tx,TDP1 cell noCPT,HT1080NT lethal,HepG2 tox,TGFb SMAD3 inh,TDP1 cell CPT
N#Cc1ccc(CN2CC[C@@]3(CCCN(C(=O)c4cnccn4)C3)C2)cc1,nt,i,nt,nt,nt,i
O=C(CSc1nc2ncccc2[nH]1)Nc1ccc2c(c1)OCO2,i,i,i,i,i,i
COc1ccc(OC)c(CNC(=O)c2ccc(C)c(NC(=O)c3nsc4ccccc34)c2)c1,nt,?,nt,i,i,18µM
COCC(C)n1c(SCC(=O)Nc2sccc2C(N)=O)nc2ccccc2c1=O (stereo unspecified),i,7.3µM,i,i,i,21µM
Cc1cc(=O)n(CC(=O)N2CCCc3ccccc32)c2c1c(C)nn2-c1cccc(F)c1,nt,?,nt,i,i,16.4µM
CCN1C(=O)C(Cc2nc3ccccc3c(=O)n2C)c2cc(C)ccc21 (stereo unspecified),nt,25.9µM,nt,i,i,?
C[C@H](CO)N1C[C@H](C)[C@H](CN(C)Cc2ccc(-c3ccccc3)cc2)Oc2ccc(NS(=O)(=O)c3ccccc3)cc2CC1=O,?,18.4µM,?,11.2µM,?,16.4µM
COc1ccccc1CCNC(=O)Cc1c(C)c2c(O)cc(C)cc2oc1=O,nt,i,nt,i,i,?
CCCCCCSc1ccc(-c2nc3cnccn3c2NCCCC)cc1,i,20.6µM,i,i,?,?
CCOc1cc(S(=O)(=O)N2CCC(Cc3ccccc3)CC2)c(OCC)cc1-n1cnnn1,i[9.24 µM],i,i,i,?,i
NC(=O)c1ccc(NC(=O)c2cc(S(=O)(=O)N3CCCCC3)ccc2N2CCOCC2)cc1,i,i,i,i,i,i
CCCCN(C)C(=O)C1CCN(Cc2ccc(OCc3ccccc3)cc2)CC1,?,16µM,?,i,i,?
CCCCNc1c(-c2ccc(OC)c(SC(C)CC)c2)nc2ccc(C)cn12 (stereo unspecified),?,18.4µM,20.6µM,14.1µM,12.6µM,18.4µM
COc1ccc(C(=O)COc2ccccc2C(=O)Nc2ccccc2)cc1,i,18µM,i,i,i,12µM
O=C(NCC(c1ccco1)N1CCCC1)c1sc2ccccc2c1Cl (stereo unspecified),i,20.6µM,i,i,i,?
O=C(CN1CCN(Cc2ccccc2)CC1)Nc1ccc2c(c1)CCC2,i,?,i,i,i,i
O=C1CC(Cc2ccc(Cl)cc2)C(=O)N1c1ccncc1 (stereo unspecified),i,i,i,i,?,i
CC(C)n1ncc2c(C(=O)N3CCN(Cc4ccc(Br)s4)CC3)cc(C3CC3)nc21,i,23.1µM,i,i,i,25.9µM
CCOc1cc(/C=N/NC(=O)c2ccc(CN3CCOCC3)cc2)ccc1OCc1ccccc1,i,18µM,i,i,i,?
CC1Cc2ccccc2N1C(=O)CN(C)S(=O)(=O)c1cccc2cccnc12 (stereo unspecified),i,?,i,i,i,?
